Compounds without any hit were thinned out: in the full panel of roughly 83,000, 20% have a hit.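 Interpretation: 100, growth as untreated; towards 0, rising growth inhibition; 0, no net growth; 0 to -100, cell death. Compounds scoring below 10 were considered active.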 Activity calls are given as the source filed them.
Columns and labels:
Assay in all cases: NCI-60 one-dose screen, 48 h (100 = growth as untreated, 0 = no growth, -100 = all killed)
Conditions in all cases: 10 µM unless noted
RPMI-8226 leukemia = system: RPMI-8226 leukemia
OVCAR-8 ovarian = system: OVCAR-8 ovarian
OVCAR-5 ovarian = system: OVCAR-5 ovarian
OVCAR-4 ovarian = system: OVCAR-4 ovarian
IGROV1 ovarian = system: IGROV1 ovarian
OVCAR-3 ovarian = system: OVCAR-3 ovarian
HS 578T breast = system: HS 578T breast
NCI/ADR-RES ovarian = system: NCI/ADR-RES ovarian
T-47D breast = system: T-47D breast
BT-549 breast = system: BT-549 breast
MDA-MB-435 melanoma = system: MDA-MB-435 melanoma
SW-620 colon = system: SW-620 colon
MCF7 breast = system: MCF7 breast
HCT-116 colon = system: HCT-116 colon
HCC-2998 colon = system: HCC-2998 colon
KM12 colon = system: KM12 colon
SK-OV-3 ovarian = system: SK-OV-3 ovarian

Measured: growth

O=C1Nc2ccc(Cl)cc2[C@@](C#CC2CC2)(C(F)(F)F)O1
inactive: RPMI-8226 leukemia 92.2% | OVCAR-8 ovarian 91.3% | OVCAR-5 ovarian 91.1% | OVCAR-4 ovarian 89.1% | OVCAR-3 ovarian 101% | HS 578T breast 99.2% | NCI/ADR-RES ovarian 99.1% | T-47D breast 70.4% | BT-549 breast 117% | MDA-MB-435 melanoma 88% | SW-620 colon 107% | MCF7 breast 105% | HCT-116 colon 82.9% | HCC-2998 colon 108% | KM12 colon 86.1%
active: IGROV1 ovarian -10.5%

COc1cccc(N2CCN(CC(=O)N3CCN(c4nnc(-c5ccc(Cl)cc5)c(-c5ccc(Cl)cc5)n4)CC3)CC2)c1
active: RPMI-8226 leukemia -37.2%
inactive: OVCAR-5 ovarian 85.9% | OVCAR-4 ovarian 57.9% | SK-OV-3 ovarian 95.6% | OVCAR-3 ovarian 68.1% | HS 578T breast 58.4% | NCI/ADR-RES ovarian 65.2% | T-47D breast 27.2% | BT-549 breast 88.4% | MDA-MB-435 melanoma 70.9% | SW-620 colon 72.3% | MCF7 breast 41.2% | HCT-116 colon 40.1% | HCC-2998 colon 80.6% | KM12 colon 56.5%

CCOC(=O)c1cnc2c(C)cc(C)cc2c1NCCCN(C)C
inactive: OVCAR-5 ovarian 38.6% | OVCAR-4 ovarian 44.4% | SK-OV-3 ovarian 38.6% | OVCAR-3 ovarian 34.5% | HS 578T breast 65.7% | NCI/ADR-RES ovarian 31.7% | T-47D breast 54.5% | BT-549 breast 61.3% | MDA-MB-435 melanoma 32.3% | SW-620 colon 30.3% | MCF7 breast 15.1% | HCT-116 colon 15.4% | HCC-2998 colon 29%
active: RPMI-8226 leukemia 7.09% | IGROV1 ovarian 5.17%

O=C1/C(=C/c2ccccc2Cl)CCc2ccccc21
inactive: RPMI-8226 leukemia 95.4% | OVCAR-8 ovarian 96.7% | OVCAR-5 ovarian 109% | OVCAR-4 ovarian 110% | SK-OV-3 ovarian 116% | OVCAR-3 ovarian 112% | HS 578T breast 99.1% | NCI/ADR-RES ovarian 102% | T-47D breast 105% | BT-549 breast 108% | MDA-MB-435 melanoma 95.4% | SW-620 colon 110% | MCF7 breast 87.9% | HCT-116 colon 99.5% | HCC-2998 colon 102% | KM12 colon 108%

COC(=O)c1c(NC(=O)CSc2nnnn2-c2ccc(OC)cc2)sc(C)c1C
inactive: RPMI-8226 leukemia 89.8% | OVCAR-8 ovarian 87% | OVCAR-4 ovarian 94.5% | SK-OV-3 ovarian 95.9% | OVCAR-3 ovarian 99.2% | HS 578T breast 31.7% | NCI/ADR-RES ovarian 83.9% | T-47D breast 92.5% | BT-549 breast 99.6% | MDA-MB-435 melanoma 109% | SW-620 colon 96.2% | MCF7 breast 85.8% | HCT-116 colon 92.1% | HCC-2998 colon 87.6%

C[C@H]1C(=O)N2c3ccccc3[C@@]3(O)C[C@@H](n4cnc5ccccc5c4=O)C(=O)N1[C@@H]23
inactive: RPMI-8226 leukemia 125% | OVCAR-8 ovarian 91.7% | OVCAR-5 ovarian 110% | OVCAR-4 ovarian 109% | SK-OV-3 ovarian 104% | OVCAR-3 ovarian 115% | HS 578T breast 32.9% | NCI/ADR-RES ovarian 104% | T-47D breast 99.1% | BT-549 breast 103% | MDA-MB-435 melanoma 109% | SW-620 colon 107% | MCF7 breast 98.9% | HCT-116 colon 93.8% | HCC-2998 colon 98.5%

CC(=O)/C(=C/c1ccc(Cl)cc1)C(=O)c1ccccc1
inactive: RPMI-8226 leukemia 34.8% | OVCAR-8 ovarian 89.2% | OVCAR-5 ovarian 111% | OVCAR-4 ovarian 79.7% | SK-OV-3 ovarian 101% | IGROV1 ovarian 91.6% | OVCAR-3 ovarian 91.3% | NCI/ADR-RES ovarian 85.2% | T-47D breast 83% | BT-549 breast 97.4% | MDA-MB-435 melanoma 61.4% | SW-620 colon 61.3% | MCF7 breast 53.1% | HCT-116 colon 66% | HCC-2998 colon 99.2%

O=C(/C=C/c1c(-c2ccccc2)[nH]c2ccccc12)S(=O)(=O)c1ccccc1
inactive: RPMI-8226 leukemia 21.4% | OVCAR-5 ovarian 100% | OVCAR-4 ovarian 80.1% | SK-OV-3 ovarian 89.5% | IGROV1 ovarian 51.8% | OVCAR-3 ovarian 68.9% | HS 578T breast 90.1% | NCI/ADR-RES ovarian 16.4% | T-47D breast 29.4% | BT-549 breast 87.9% | SW-620 colon 39.8% | MCF7 breast 43.3% | HCT-116 colon 46.1% | HCC-2998 colon 60.7% | KM12 colon 36.3%
active: MDA-MB-435 melanoma 9.36%

CCN(CC)CCOCC[C@H]1CC[C@H]2[C@@H]3[C@H](C)Cc4cc(OS(N)(=O)=O)ccc4[C@H]3CC[C@]12C
active: RPMI-8226 leukemia -56.4% | OVCAR-5 ovarian -50.1% | OVCAR-4 ovarian 8.49% | SK-OV-3 ovarian -94.8% | OVCAR-3 ovarian -86.5% | HS 578T breast -44.6% | NCI/ADR-RES ovarian -70.2% | T-47D breast -46.4% | BT-549 breast -53.4% | MDA-MB-435 melanoma -63.7% | SW-620 colon -77.5% | MCF7 breast -63.1% | HCT-116 colon -98.4% | HCC-2998 colon -92.7% | KM12 colon -80.8%

CN(C)CCCNc1nn2c(=O)c3ccccc3nc2c2ccccc12
inactive: RPMI-8226 leukemia 48.8% | OVCAR-5 ovarian 80.9% | OVCAR-4 ovarian 77.4% | SK-OV-3 ovarian 54.6% | OVCAR-3 ovarian 57.7% | HS 578T breast 61.6% | NCI/ADR-RES ovarian 72.7% | T-47D breast 92.5% | BT-549 breast 75.6% | MDA-MB-435 melanoma 74.7% | SW-620 colon 57.9% | MCF7 breast 26.7% | HCT-116 colon 25.2% | HCC-2998 colon 70.6% | KM12 colon 66.1%
active: IGROV1 ovarian -12.2%

CN(C)c1ccc(-n2nc3ccccc3n2)cc1
active: IGROV1 ovarian -38.5%
inactive: RPMI-8226 leukemia 357% | OVCAR-8 ovarian 97.3% | OVCAR-5 ovarian 80.3% | OVCAR-4 ovarian 115% | SK-OV-3 ovarian 113% | OVCAR-3 ovarian 93.7% | HS 578T breast 96.4% | T-47D breast 78.4% | BT-549 breast 91.6% | MDA-MB-435 melanoma 100% | SW-620 colon 95.9% | MCF7 breast 89.9% | HCT-116 colon 77% | HCC-2998 colon 75.3% | KM12 colon 108%

CCCCCCCCCCN1CCC(N2CCCCC2)CC1
active: RPMI-8226 leukemia -44.8% | OVCAR-8 ovarian -1.39% | HS 578T breast -5.23% | T-47D breast -55.9% | MDA-MB-435 melanoma -25% | SW-620 colon -56.9% | MCF7 breast -60.8% | HCT-116 colon -65.2% | KM12 colon -6.35%
inactive: OVCAR-5 ovarian 41.5% | OVCAR-4 ovarian 53.7% | SK-OV-3 ovarian 20.9% | OVCAR-3 ovarian 20.1% | NCI/ADR-RES ovarian 49.7% | BT-549 breast 37.5% | HCC-2998 colon 14.8%

Cc1c2oc3c(C)ccc(C(=O)OC(C)C4NC(=O)C(C(C)C)N(C)C(=O)CN(C)C(=O)C5CCCN5C(=O)C(C(C)C)NC4=O)c3nc-2c(C(=O)OC(C)C2NC(=O)C(C(C)C)N(C)C(=O)CN(C)C(=O)C3CCCN3C(=O)C(C(C)C)NC2=O)c(N)c1=O (configuration not stated)
active: IGROV1 ovarian 7.56% | OVCAR-3 ovarian 5.3% | HS 578T breast -2.72% | T-47D breast 5.74% | BT-549 breast -38.1% | MDA-MB-435 melanoma -71.1% | SW-620 colon 3.76% | MCF7 breast 5.55% | HCT-116 colon 7.39% | HCC-2998 colon -34.4% | KM12 colon 0.674%
inactive: OVCAR-5 ovarian 14.6% | SK-OV-3 ovarian 22.5% | NCI/ADR-RES ovarian 16.9%

COc1cc(C(=O)c2cc3c(cc2C)OCO3)cc(OC)c1OC
inactive: RPMI-8226 leukemia 39.1% | OVCAR-8 ovarian 20.4% | OVCAR-4 ovarian 38% | SK-OV-3 ovarian 11.1% | IGROV1 ovarian 25.1% | HS 578T breast 44.3% | T-47D breast 58.2% | BT-549 breast 68.3% | SW-620 colon 25.6% | MCF7 breast 13.6% | HCT-116 colon 15.9% | HCC-2998 colon 10.1% | KM12 colon 16.5%
active: OVCAR-3 ovarian 5.31% | MDA-MB-435 melanoma -49%

O=[N+]([O-])c1ccc(NS(=O)(=O)c2ccc(Cl)c(Cl)c2)cc1
inactive: RPMI-8226 leukemia 35.6% | OVCAR-8 ovarian 79.2% | OVCAR-5 ovarian 113% | OVCAR-4 ovarian 63.4% | SK-OV-3 ovarian 94.3% | IGROV1 ovarian 88.7% | OVCAR-3 ovarian 78.3% | HS 578T breast 93.7% | NCI/ADR-RES ovarian 83.2% | BT-549 breast 76.8% | MDA-MB-435 melanoma 88.9% | SW-620 colon 103% | HCT-116 colon 85.3% | HCC-2998 colon 68.9% | KM12 colon 90.1%

Cc1sc2nc3c4ccccc4c(NCCCN(C)C)nn3c(=O)c2c1C
active: RPMI-8226 leukemia -56.4% | SW-620 colon -43.7%
inactive: OVCAR-5 ovarian 71% | OVCAR-4 ovarian 65.8% | IGROV1 ovarian 23.4% | OVCAR-3 ovarian 59.2% | NCI/ADR-RES ovarian 66.8% | T-47D breast 85.2% | BT-549 breast 66.7% | MDA-MB-435 melanoma 24.8% | MCF7 breast 23.8% | HCT-116 colon 36.1%

Cc1cc(C)c2c(N)c3cccc(C)c3nc2n1
inactive: HS 578T breast 73.2%
active: RPMI-8226 leukemia -35% | OVCAR-5 ovarian -22.9% | OVCAR-4 ovarian 2.47% | SK-OV-3 ovarian 2.68% | IGROV1 ovarian -38.1% | OVCAR-3 ovarian -35.7% | NCI/ADR-RES ovarian -28.9% | T-47D breast -3.39% | BT-549 breast 0.0119% | MDA-MB-435 melanoma 2.84% | SW-620 colon -1.92% | MCF7 breast 6.02% | HCT-116 colon -39.4% | HCC-2998 colon -38.7% | KM12 colon 6.37%

From PubChem BioAssay (NCI)
